How the values were obtained:
Test in all cases: log2 ratio of Biotin-Ahx-Ub-VS probe labelling (fragment/DMSO); higher = less target engagement (more negative = stronger competition), active = hit call of the paper (q ≤ 0.05, log2 ratio ≤ -1)
Settings in all cases: compound concentration: 200 uM; treatment time: 3 h
USP19 = molecular target: T1, USP19 (UniProt O94966)
T1 sequence (whole entry): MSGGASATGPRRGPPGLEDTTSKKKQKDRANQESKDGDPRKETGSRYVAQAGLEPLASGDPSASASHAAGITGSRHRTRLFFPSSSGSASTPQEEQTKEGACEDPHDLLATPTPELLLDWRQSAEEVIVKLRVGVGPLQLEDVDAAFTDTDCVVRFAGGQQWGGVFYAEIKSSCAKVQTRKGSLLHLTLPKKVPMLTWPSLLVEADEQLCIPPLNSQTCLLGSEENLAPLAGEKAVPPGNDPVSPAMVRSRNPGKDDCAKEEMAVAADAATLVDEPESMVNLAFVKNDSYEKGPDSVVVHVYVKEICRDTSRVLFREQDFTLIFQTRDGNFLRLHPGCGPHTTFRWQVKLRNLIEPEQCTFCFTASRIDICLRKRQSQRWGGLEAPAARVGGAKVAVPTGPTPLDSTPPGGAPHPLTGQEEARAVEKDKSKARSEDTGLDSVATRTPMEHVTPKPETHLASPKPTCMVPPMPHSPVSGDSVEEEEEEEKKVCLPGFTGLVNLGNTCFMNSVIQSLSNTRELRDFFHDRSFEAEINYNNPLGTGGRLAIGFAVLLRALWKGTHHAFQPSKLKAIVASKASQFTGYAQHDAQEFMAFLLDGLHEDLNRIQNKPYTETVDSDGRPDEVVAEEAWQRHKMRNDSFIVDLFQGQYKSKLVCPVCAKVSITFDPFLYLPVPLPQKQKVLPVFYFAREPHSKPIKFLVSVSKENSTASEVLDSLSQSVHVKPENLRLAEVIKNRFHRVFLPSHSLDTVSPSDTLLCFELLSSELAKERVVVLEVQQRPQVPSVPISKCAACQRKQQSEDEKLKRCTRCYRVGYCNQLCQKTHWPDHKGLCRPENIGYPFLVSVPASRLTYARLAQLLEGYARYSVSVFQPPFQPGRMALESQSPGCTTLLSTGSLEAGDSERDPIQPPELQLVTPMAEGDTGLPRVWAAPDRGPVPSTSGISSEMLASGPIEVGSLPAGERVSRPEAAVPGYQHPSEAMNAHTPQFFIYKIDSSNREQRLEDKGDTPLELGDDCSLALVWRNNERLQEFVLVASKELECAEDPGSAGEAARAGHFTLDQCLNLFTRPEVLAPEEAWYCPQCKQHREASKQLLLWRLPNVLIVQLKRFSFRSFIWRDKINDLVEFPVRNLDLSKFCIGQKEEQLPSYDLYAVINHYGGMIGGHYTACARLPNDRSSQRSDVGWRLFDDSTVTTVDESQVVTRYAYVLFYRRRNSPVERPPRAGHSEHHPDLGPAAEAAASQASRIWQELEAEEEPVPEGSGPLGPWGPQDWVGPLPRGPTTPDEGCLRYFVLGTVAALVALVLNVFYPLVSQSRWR
Summary of the method: (§1)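 Average log2 ratios of fragment over vehicle were obtained by unpaired t-test from global-median-normalised Spectronaut label-free quantities. Proteins with ≥2 unique peptides were included. HEK293T lysate (495 µg per sample) was treated in triplicate with fragment at 200 µM or vehicle for 3 h, then with Biotin-Ahx-Ub-VS at 0.5 µM final for 1 h, and labelled DUBs were NeutrAvidin-enriched and run by diaPASEF LC-MS/MS.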

USP24 = USP24 (UniProt Q9UPU5)
Sequence of USP24 (Q9UPU5 whole entry): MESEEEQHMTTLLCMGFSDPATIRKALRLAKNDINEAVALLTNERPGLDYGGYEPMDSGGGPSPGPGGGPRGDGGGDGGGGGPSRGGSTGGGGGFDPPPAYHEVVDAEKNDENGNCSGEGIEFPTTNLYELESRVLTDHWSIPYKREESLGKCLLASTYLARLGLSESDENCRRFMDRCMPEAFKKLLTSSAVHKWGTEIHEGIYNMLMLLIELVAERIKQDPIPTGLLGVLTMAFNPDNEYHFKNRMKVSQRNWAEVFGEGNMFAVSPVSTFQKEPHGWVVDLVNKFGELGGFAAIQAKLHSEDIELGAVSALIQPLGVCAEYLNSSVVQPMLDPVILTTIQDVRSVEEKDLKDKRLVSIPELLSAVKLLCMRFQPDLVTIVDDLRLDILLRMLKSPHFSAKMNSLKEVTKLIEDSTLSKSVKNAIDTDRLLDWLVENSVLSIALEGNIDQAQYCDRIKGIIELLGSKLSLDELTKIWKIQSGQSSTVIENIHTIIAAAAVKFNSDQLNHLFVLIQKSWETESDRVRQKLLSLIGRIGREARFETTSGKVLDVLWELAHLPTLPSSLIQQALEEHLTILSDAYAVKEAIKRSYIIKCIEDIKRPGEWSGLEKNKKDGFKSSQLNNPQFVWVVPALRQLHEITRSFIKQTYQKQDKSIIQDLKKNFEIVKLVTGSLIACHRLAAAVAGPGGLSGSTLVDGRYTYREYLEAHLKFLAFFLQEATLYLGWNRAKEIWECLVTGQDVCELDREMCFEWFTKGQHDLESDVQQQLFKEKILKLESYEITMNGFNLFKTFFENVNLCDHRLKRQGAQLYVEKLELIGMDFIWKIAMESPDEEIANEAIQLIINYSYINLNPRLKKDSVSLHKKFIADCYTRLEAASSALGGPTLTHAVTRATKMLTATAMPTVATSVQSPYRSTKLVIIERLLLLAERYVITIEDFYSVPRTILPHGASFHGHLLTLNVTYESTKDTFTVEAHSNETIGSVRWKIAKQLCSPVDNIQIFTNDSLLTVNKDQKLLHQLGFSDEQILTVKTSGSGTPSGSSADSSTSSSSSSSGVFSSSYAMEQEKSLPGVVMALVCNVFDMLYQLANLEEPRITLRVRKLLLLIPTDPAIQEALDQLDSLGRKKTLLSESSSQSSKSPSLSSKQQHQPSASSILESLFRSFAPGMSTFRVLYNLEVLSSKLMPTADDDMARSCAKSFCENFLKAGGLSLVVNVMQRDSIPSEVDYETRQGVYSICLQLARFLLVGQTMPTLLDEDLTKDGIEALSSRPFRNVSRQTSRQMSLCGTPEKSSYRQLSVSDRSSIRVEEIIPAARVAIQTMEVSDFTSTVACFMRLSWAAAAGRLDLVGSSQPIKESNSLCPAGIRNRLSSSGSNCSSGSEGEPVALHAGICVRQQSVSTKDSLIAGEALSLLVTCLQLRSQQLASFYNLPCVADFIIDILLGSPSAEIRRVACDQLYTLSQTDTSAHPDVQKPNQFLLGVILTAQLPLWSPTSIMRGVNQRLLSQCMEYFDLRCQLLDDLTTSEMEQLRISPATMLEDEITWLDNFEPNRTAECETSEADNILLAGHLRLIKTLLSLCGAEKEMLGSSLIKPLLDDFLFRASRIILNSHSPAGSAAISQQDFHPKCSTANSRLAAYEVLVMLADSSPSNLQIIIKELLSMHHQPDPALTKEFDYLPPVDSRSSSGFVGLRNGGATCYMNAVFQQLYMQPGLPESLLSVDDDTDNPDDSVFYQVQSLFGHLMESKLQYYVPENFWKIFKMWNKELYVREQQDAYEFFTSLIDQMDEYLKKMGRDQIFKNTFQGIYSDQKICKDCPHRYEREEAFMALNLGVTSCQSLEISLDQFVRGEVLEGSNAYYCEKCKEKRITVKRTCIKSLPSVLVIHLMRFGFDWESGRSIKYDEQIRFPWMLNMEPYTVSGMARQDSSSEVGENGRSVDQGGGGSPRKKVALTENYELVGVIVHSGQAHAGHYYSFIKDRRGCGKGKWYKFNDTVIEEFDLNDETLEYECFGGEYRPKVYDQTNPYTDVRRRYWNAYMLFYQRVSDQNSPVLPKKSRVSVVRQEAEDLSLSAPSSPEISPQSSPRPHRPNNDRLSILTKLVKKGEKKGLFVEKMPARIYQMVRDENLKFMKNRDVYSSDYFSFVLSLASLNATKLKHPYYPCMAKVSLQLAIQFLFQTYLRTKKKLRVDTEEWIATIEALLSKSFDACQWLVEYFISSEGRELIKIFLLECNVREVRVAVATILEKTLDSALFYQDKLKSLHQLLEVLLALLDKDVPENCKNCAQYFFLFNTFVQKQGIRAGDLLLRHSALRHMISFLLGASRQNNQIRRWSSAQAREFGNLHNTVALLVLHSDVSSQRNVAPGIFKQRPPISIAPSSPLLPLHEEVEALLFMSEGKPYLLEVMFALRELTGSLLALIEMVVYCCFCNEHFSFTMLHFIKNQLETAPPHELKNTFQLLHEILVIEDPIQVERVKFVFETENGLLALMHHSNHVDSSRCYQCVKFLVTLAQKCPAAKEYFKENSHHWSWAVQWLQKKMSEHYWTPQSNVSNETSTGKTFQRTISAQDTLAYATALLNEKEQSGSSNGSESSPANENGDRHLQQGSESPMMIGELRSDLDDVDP
Summary of the method: as §1

USP25 = molecular target: T2, USP25 (UniProt Q9UHP3)
T2 sequence (whole entry): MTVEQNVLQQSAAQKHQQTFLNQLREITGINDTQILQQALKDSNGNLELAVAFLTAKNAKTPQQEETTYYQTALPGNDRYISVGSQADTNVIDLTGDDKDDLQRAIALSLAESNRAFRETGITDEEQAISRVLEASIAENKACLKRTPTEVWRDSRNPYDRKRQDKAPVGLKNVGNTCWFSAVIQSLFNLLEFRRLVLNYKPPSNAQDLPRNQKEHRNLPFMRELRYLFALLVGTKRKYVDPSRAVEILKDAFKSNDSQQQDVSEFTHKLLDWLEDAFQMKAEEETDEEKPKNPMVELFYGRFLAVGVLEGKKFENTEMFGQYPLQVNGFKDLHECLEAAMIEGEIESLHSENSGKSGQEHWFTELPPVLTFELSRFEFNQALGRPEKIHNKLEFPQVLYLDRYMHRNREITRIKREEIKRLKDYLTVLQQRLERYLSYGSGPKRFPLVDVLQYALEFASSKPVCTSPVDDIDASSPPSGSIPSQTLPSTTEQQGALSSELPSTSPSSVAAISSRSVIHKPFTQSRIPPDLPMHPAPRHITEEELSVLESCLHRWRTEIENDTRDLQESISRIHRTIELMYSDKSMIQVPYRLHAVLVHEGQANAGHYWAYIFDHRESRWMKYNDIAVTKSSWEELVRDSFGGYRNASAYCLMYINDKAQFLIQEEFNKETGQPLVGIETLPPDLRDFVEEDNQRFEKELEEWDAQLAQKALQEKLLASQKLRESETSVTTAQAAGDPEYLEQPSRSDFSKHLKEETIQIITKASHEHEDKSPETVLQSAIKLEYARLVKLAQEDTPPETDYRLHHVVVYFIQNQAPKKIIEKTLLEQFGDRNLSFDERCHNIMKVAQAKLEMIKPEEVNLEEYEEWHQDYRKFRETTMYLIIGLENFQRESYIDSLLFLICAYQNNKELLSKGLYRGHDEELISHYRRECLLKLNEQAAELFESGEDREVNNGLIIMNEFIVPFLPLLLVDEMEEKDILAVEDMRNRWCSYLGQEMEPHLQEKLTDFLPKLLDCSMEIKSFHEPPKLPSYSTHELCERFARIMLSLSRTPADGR
Summary of the method: as §1

USP28 = molecular target: T3, USP28 (UniProt Q96RU2)
T3 sequence (whole entry): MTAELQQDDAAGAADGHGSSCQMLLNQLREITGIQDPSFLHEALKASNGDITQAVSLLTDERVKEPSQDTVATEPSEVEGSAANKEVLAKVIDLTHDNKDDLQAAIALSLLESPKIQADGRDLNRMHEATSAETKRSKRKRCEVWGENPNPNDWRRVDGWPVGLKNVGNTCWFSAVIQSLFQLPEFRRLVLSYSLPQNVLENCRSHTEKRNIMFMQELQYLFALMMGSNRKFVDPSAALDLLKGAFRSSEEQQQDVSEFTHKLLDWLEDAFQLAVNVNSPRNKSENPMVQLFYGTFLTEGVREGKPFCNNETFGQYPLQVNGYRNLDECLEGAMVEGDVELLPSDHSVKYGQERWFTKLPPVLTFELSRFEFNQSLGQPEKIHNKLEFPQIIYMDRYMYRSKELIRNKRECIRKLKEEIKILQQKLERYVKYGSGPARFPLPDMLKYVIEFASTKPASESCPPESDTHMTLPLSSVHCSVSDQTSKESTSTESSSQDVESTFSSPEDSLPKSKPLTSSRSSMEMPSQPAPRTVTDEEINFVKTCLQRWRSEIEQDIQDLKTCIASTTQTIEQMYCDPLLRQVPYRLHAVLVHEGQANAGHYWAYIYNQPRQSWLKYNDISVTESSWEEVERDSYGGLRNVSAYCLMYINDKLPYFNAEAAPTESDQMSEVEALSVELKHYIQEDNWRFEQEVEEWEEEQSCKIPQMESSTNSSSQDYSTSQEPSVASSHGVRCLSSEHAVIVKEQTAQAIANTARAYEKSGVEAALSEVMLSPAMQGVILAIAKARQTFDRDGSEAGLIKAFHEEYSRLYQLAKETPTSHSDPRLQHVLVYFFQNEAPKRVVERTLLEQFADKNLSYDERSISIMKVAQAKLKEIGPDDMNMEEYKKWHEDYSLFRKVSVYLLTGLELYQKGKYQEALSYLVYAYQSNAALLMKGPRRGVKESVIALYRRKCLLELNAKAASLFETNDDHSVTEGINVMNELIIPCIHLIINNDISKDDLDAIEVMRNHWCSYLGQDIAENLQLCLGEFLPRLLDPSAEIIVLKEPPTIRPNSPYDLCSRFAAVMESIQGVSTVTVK
Summary of the method: as §1

Measured: log2 ratio of Biotin-Ahx-Ub-VS probe labelling

O=C(CCl)Nc1ccc(F)cc1Cl
inactive: USP19 -0.2 | USP24 -0.832 | USP25 -0.414 | USP28 -0.873
